# Assay results reported in PubChem BioAssay.
# The source made the active and inactive calls. Unless noted, no rule for the calls is given here.
# Assays:
# [1] = A549 cell viability effects, profiling panel, calcein-AM fluorescence, 48 h, basal (AID 1162); details: higher = more signal; also: test concentration not given here
# [2] = adipocyte viability effects, profiling panel, cell-based, 3T3-L1 adipocytes, calcein-AM fluorescence, 48 h, basal (AID 1163); details: 3T3-L1 adipocytes viability, higher = more signal; also: test concentration not given here
# [3] = HepG2 cell viability effects, profiling panel, calcein-AM fluorescence, 48 h, basal (AID 1164); details: higher = more signal; also: test concentration not given here
# [4] = MM1S cell viability effects, profiling panel, calcein-AM fluorescence, 48 h, basal (AID 1165); details: higher = more signal;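 also: viability of MM1S multiple myeloma cells under basal unstimulated conditions; test concentration not given here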
# [5] = basal RPMI8226 viability, no added stimulus, profiling panel, cell-based, calcein-AM fluorescence, 48 h, PK04 Diversity Set (AID 1166); details: RPMI8226 myeloma viability, higher = more signal;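 also: cells grown under basal conditions without added stimulus; test concentration not given here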
# [6] = basal HepG2 mitochondrial membrane potential changes, profiling panel, cell-based, JC-1 fluorescence, 24 h, 100 nL compound (AID 1167); details: higher = more signal; also: test concentration not given here
# [7] = basal 3T3-L1 adipocyte mitochondrial potential changes, profiling panel, cell-based, JC-1 fluorescence, 3T3-L1 adipocytes, 24 h, 100 nL compound (AID 1168); details: JC-1 mitochondrial fluorescence, higher = more signal, called active from +8 up or from −8 down; also: test concentration not given here
# [8] = basal RPMI8226 mitochondrial membrane potential changes, profiling panel, cell-based, JC-1 fluorescence, 24 h, 100 nL compound (AID 1169); details: RPMI8226 myeloma, JC-1 mitochondrial potential fluorescence, higher = more signal; also: test concentration not given here
# [9] = basal MM1S mitochondrial membrane potential changes, profiling panel, cell-based, JC-1 fluorescence, 24 h, 100 nL compound (AID 1170); details: higher = more signal; also: test concentration not given here
# [10] = A549 lung cancer cell viability effects, profiling panel, resazurin fluorescence, 24 h, PK04 Diversity Set (AID 1171); details: higher = more signal, called active from +8 up or from −8 down; also: test concentration not given here
# [11] = HepG2 liver cancer cell viability effects, profiling panel, resazurin fluorescence, 24 h, PK04 Diversity Set (AID 1172); details: higher = more signal; also: test concentration not given here
# [12] = basal S. cerevisiae growth modulation, no modifier, primary screen, OD600, strain BY4716, 24 h, basal condition (AID 1173); details: OD600, 24 h, higher = more signal, called active from +8 up or from −8 down
# [13] = MM1S myeloma cell viability, profiling panel, resazurin fluorescence, basal, 24 h, PK04 Diversity Set (AID 1174); details: higher = more signal, called active from +8 up or from −8 down;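 also: MM1S multiple myeloma cell line; test concentration not given here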
# [14] = target: Dihydroorotate dehydrogenase (quinone), mitochondrial (Plasmodium falciparum (isolate 3D7)) (UniProt Q08210); assay: PfDHODH enzyme inhibitors, primary screen, biochemical, C-terminal His tag, absorbance 600 nm (AID 1175); details: DCIP absorbance 600 nm, higher = more signal, called active from +8 up or from −8 down;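 also: recombinant parasite enzyme with a five histidine tag at its C terminus; test concentration not given here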
# Chain of Dihydroorotate dehydrogenase (quinone), mitochondrial (Plasmodium falciparum (isolate 3D7)) (Q08210 whole entry, looked up): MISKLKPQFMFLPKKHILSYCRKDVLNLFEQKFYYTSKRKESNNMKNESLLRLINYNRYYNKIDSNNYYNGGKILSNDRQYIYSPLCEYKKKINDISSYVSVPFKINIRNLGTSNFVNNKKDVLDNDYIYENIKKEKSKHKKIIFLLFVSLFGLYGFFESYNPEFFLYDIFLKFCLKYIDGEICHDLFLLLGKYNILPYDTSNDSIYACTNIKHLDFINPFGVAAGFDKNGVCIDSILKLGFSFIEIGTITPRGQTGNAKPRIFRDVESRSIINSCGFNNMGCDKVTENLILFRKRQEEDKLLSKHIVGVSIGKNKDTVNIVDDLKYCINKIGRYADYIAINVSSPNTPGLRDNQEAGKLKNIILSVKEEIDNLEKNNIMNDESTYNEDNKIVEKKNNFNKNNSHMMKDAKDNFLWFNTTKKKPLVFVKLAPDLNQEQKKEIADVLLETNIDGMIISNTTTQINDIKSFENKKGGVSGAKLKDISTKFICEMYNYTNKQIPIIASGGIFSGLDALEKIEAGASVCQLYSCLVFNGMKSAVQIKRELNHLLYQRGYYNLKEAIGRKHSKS
# [15] = P. aeruginosa biofilm formation inhibitors, primary screen, strain PAO1, LB-PBS medium, absorbance 600 nm (AID 1176); also: test concentration not given here; details: P. aeruginosa PAO1 growth/biofilm, A600, 12 h; higher = more signal
# [16] = S. cerevisiae RM11-1a growth modifiers, primary screen, strain RM11-1a, OD600, basal, 24 h (AID 1177); details: OD600, 24 h, higher = more signal, called active from +8 up or from −8 down;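 also: cultures grown under basal conditions with no added stressor; test concentration not given here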
# [17] = E. coli acrAB mutant growth effects, primary screen, E. coli filamentation inducers, strain DRC39, OD650, 24 h (AID 1178); details: higher = more signal, called active from +8 up or from −8 down;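 also: growth measured as culture turbidity by optical density at 650 nm; test concentration not given here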
# [18] = E. coli acrAB mutant growth effects, primary screen, E. coli filamentation inducers, strain DRC39, OD650, 48 h (AID 1179);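 also: screen aims at cell division blockers that make cells filament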; details: E. coli DRC39 delta-acrAB growth, higher = more signal, called active from +8 up or from −8 down
# [19] = RPMI8226 myeloma cell viability, profiling panel, resazurin fluorescence, basal, 24 h, PK04 Diversity Set (AID 1180); details: higher = more signal;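 also: RPMI8826 multiple myeloma cell line at 5000 cells per well; test concentration not given here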
# [20] = target: E3 ubiquitin-protein ligase XIAP (Homo sapiens) (UniProt P98170); assay: XIAP binders, primary screen, biophysical, small-molecule microarray, fluorescence 635 nm (AID 1181); details: small-molecule microarray binding, higher = more signal;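 also: score merges 667 nm emission and signal to noise over triplicate slides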
# Chain of E3 ubiquitin-protein ligase XIAP (Homo sapiens) (P98170 whole entry, looked up): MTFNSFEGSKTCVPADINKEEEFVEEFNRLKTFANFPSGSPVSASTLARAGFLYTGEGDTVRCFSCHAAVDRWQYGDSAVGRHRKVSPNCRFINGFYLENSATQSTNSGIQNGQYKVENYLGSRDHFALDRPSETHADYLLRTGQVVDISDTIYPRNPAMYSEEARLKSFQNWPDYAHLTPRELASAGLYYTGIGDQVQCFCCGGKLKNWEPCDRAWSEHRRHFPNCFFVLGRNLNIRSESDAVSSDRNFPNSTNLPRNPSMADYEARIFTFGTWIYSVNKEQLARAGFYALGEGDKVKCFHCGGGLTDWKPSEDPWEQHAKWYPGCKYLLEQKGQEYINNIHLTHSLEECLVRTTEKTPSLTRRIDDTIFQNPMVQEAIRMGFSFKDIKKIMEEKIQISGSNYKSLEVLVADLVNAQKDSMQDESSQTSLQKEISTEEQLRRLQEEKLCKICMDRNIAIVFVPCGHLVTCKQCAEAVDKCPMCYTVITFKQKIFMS
SMILES,z-score [1],z-score [2],z-score [3],z-score [4],z-score [5],z-score [6],z-score [7],z-score [8],z-score [9],z-score [10],z-score [11],z-score [12],z-score [13],composite z-score [14],z-score [15],z-score [16],z-score [17],z-score [18],z-score [19],composite z-score [20]
C#CCCCON=C1C[C@@H](O)[C@@H](O)[C@@H]2[C@@H]3C(=O)N(C(C)(C)C)C(=O)[C@@H]3CC[C@@H]12,-0.145,-0.619,-0.486,0.154,0.381,-0.465,-0.286 (inactive),-0.0943,-0.283,-0.152 (inactive),-0.202,0.595 (inactive),-1.24 (inactive),0.289 (inactive),0.0001 (inactive),0.438 (inactive),-0.35 (inactive),-0.278 (inactive),0.0444,-0.0939
Cc1ccc(S(=O)(=O)N[C@H]2COC(=O)CC=C[C@@H](C)COC(=O)CC=C[C@@H]2C)cc1,0.409,-0.203,0.0995,0.0438,0.219,0.247,-0.393 (inactive),-0.0798,-0.197,0.258 (inactive),-0.118,-0.603 (inactive),0.186 (inactive),-0.765 (inactive),-0.319 (inactive),0.313 (inactive),0.0613 (inactive),-0.0105 (inactive),0.108,-0.239
C[C@@H](c1ccccc1)N1C(=O)[C@H]2[C@H]3[C@H](O)[C@H](O)CC(=NO[C@@H]4O[C@H](CO)[C@@H](O)[C@H](O)[C@H]4O)[C@@H]3CC[C@H]2C1=O,-0.57,0.698,-0.943,0.21,-0.253,-0.688,0.418 (inactive),-0.206,-0.189,-0.644 (inactive),-0.416,0.0492 (inactive),-0.671 (inactive),-0.337 (inactive),0.14 (inactive),-0.294 (inactive),-0.403 (inactive),0.334 (inactive),-0.361,-0.254
COC(=O)[C@H](C)NC(=O)CCC1CC(OC(=O)NCc2ccc3c(c2)OCO3)CC2(CCCC(COC(=O)NCCc3ccccc3OC)O2)O1 (stereo not given in full),-0.949,-0.976,-2.36,-3.53,-1.56,-1.34,0.354 (inactive),-0.241,-0.735,0.389 (inactive),-0.134,-0.148 (inactive),-0.344 (inactive),-1.07 (inactive),0.238 (inactive),0.0525 (inactive),0.775 (inactive),0.451 (inactive),-0.229,-0.252
O=C1OCCC=C1C(O)CCc1ccccc1 (stereo not given),0.0955,-0.831,-0.354,-0.575,0.146,-0.895,-0.54 (inactive),0.0715,-0.517,-0.0147 (inactive),0.0362,-0.567 (inactive),-0.649 (inactive),-0.0757 (inactive),-0.564 (inactive),-0.415 (inactive),0.258 (inactive),0.137 (inactive),-0.573,-0.202
COC(=O)[C@H](C)NC(=O)CCC1CC(OC(=O)NCc2ccc3c(c2)OCO3)CC2(CCCC(COC(=O)NCC3CCCCC3)O2)O1 (stereo not given in full),-0.374,-0.335,-0.653,-3.22,-0.103,-0.283,-0.183 (inactive),0.34,-0.0549,0.619 (inactive),0.635,0.415 (inactive),0.138 (inactive),0.981 (inactive),-0.388 (inactive),1.13 (inactive),0.49 (inactive),0.139 (inactive),-0.119,0.104
COC(=O)CC=C[C@@H](C)[C@@H](C=NO[C@H](C)c1cn([C@H](CO)Cc2ccccc2)nn1)OC,-0.0647,0.304,-0.458,0.209,0.0397,-0.741,-1.24 (inactive),0.923,1.74,0.556 (inactive),0.167,-0.285 (inactive),-0.242 (inactive),-0.184 (inactive),0.368 (inactive),-0.212 (inactive),0.0343 (inactive),-0.265 (inactive),0.261,-0.142
CC(C)CON=C1[C@H]2CCn3c(=O)n(Cc4cc5c(cc4Cl)OCO5)c(=O)n3[C@H]2[C@H](O)[C@@H]2O[C@H]12,-1.37,0.719,-0.0623,-0.053,-0.62,-0.0638,-0.443 (inactive),0.207,-0.354,-0.647 (inactive),-0.274,-0.761 (inactive),-0.302 (inactive),-2.76 (inactive),-1.4 (inactive),-0.471 (inactive),0.42 (inactive),-1.6 (inactive),-0.241,-0.0773
COC(=O)[C@H](C)NC(=O)CCC1CC(OC(=O)NCc2ccc3c(c2)OCO3)CC2(CCCC(COC(=O)NCC(c3ccccc3)c3ccccc3)O2)O1 (stereo not given in full),-0.641,0.155,-2.9,-3.53,-3.99,-1.01,-0.013 (inactive),-0.0228,-0.794,1.76 (inactive),0.0245,-1.23 (inactive),0.177 (inactive),-2.67 (inactive),-0.895 (inactive),0.0477 (inactive),-0.341 (inactive),0.532 (inactive),-0.0511,-0.0734
COC(=O)[C@H]1O[C@@H](c2c(OC)c(OC)c(C)c(OC)c2OC)[C@H](C)[C@@H](O)[C@H]1C,1.2,-0.302,0.825,1,1.36,0.438,0.61 (inactive),-0.398,-0.848,-1.27 (inactive),-0.617,-0.615 (inactive),-1.76 (inactive),-0.0757 (inactive),0.417 (inactive),0.275 (inactive),0.968 (inactive),0.926 (inactive),-0.456,-0.13
COc1cccc([C@H]2Oc3ccc(OC)cc3C(=NOC[C@@H](C)[C@H](OCc3ccccc3)C(C)C)[C@@H]2O)c1,-0.956,0.488,-0.744,-0.596,-2.12,-3.51,-0.65 (inactive),-0.188,0.748,0.385 (inactive),-0.214,0.635 (inactive),-0.0524 (inactive),-0.212 (inactive),0.347 (inactive),0.846 (inactive),0.221 (inactive),-1.18 (inactive),0.0541,0.0015
CCOC(=O)[C@H](Cc1ccccc1)NC(=O)CCC1CC(OC(=O)NCCc2ccc(F)cc2)CC2(CCCC(COC(=O)NCCc3ccc(Cl)cc3)O2)O1 (stereo not given in full),-0.648,-0.224,-0.44,-1.91,-1.94,-0.0496,-0.305 (inactive),0.158,-0.56,0.0031 (inactive),0.072,-0.0784 (inactive),0.231 (inactive),-0.161 (inactive),-0.0569 (inactive),0.809 (inactive),0.869 (inactive),0.721 (inactive),0.28,-0.0177
O=C1C[C@@H](O)[C@@H](O)[C@@H]2[C@@H]3C(=O)N(C[C@@H]4CCCO4)C(=O)[C@@H]3CC[C@@H]12,0.708,-0.378,1.12,0.107,-1.06,1.29,-0.248 (inactive),-0.407,0.345,-0.582 (inactive),-0.429,0.0532 (inactive),-0.272 (inactive),0.204 (inactive),0.565 (inactive),-0.129 (inactive),0.469 (inactive),0.582 (inactive),-0.12,-0.0989
CO[C@H]1COC(=O)CC=C[C@H](C)[C@@H](OC)COC(=O)[C@@H](C)NC(=O)CC=C[C@@H]1C,0.181,0.0797,-1.72,-0.227,0.0777,-0.0888,-1.76 (inactive),-0.244,-0.582,0.66 (inactive),0.789,-0.774 (inactive),1.01 (inactive),-0.355 (inactive),-0.491 (inactive),-0.937 (inactive),0.0013 (inactive),-0.597 (inactive),0.808,-0.244
COC(=O)CC=C[C@@H](C)[C@@H](C=NO[C@@H](C)c1cn([C@H](CO)Cc2ccccc2)nn1)NS(=O)(=O)c1ccc(C)cc1,0.788,0.521,1.35,0.56,0.593,-1.24,0.153 (inactive),-0.249,-0.648,-0.685 (inactive),-1.21,-0.913 (inactive),-0.412 (inactive),-1.16 (inactive),-1.54 (inactive),-2.06 (inactive),0.196 (inactive),0.364 (inactive),-0.808,-0.349
CC(CCN1CCCCc2nc(C)c(C)cc21)=NOC[C@@H](C)[C@H](OCc1ccccc1)C(C)C,0.139,0.588,1.39,-1.5,0.327,-0.728,0.155 (inactive),0.0506,-1.06,-0.472 (inactive),-0.345,-2.36 (inactive),-0.13 (inactive),-1.46 (inactive),0.147 (inactive),-2.61 (inactive),-1.22 (inactive),0.0039 (inactive),0.0342,0.0153
CON=C[C@@H](NS(=O)(=O)c1ccc(C)cc1)[C@H](C)C=CCC(=O)OC,1.19,-0.951,0.244,0.561,0.226,0.271,-0.95 (inactive),-0.0325,0.0264,-0.262 (inactive),0.27,-0.146 (inactive),-0.548 (inactive),0.244 (inactive),-0.291 (inactive),0.475 (inactive),0.717 (inactive),-0.761 (inactive),-0.484,-0.0773
CC(C)CON=C1C[C@@H](O)[C@@H](O)[C@@H]2[C@@H]3C(=O)N(C4CCCCC4)C(=O)[C@@H]3CC[C@@H]12,-0.162,0.617,-0.323,-0.34,-0.271,-1.21,-0.49 (inactive),-0.0174,0.268,-0.048 (inactive),-0.577,-4.72 (inactive),0.119 (inactive),-0.508 (inactive),-0.294 (inactive),0.523 (inactive),-0.3 (inactive),-1.17 (inactive),-0.0596,0.0159
